# Assay results as given in PubChem BioAssay AID1839 (Johns Hopkins Ion Channel Center, 2009).
# The campaign covered roughly 2,400 compounds. About 220 (9.2%) were called active. The sample as a whole holds a higher share of actives than the screen did. Values without a mark were called inactive.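 How the source made its calls: active means signal change above the mean of dofetilide-free buffer controls plus 3 SD, so a positive margin; inactive means the rest.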
# Experiment: nonspecific flux effects in parental CHO-K1, confirmation, counter-screen for hERG block protection project, cell-based, CHO-K1 parental line, FluxOR thallium flux (AID 1839);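 further: compounds applied alone with no dofetilide to cells lacking hERG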
# Conditions: CHO-K1 parental cells, FluxOR thallium flux fluorescence; at 10 µM
row,Structure (SMILES),"signal change vs control minus 3*SD hit threshold (margin above threshold, higher = more increase)"
1,COc1ccc(-n2nc(C(=O)NCC(=O)NCc3ccc(F)cc3)c3ccccc3c2=O)cc1OC,-26.4%
2,COC(=O)Nc1c(-c2ccccc2)nc2ccccn12,-32.5%
3,O=C(Cc1ccccc1)Nn1c(-c2ccccc2)nc2ccccc2c1=O,-21.4%
4,O=C(c1ccc(CS(=O)c2cccc(Cl)c2)o1)N1CCCCCC1 (centres undefined),-32.8%
5,CCc1ccc(NC(=S)Nc2cccc(OC)c2)cc1,-32.4%
6,CC1CCCCC1n1c(=S)[nH]c2ccccc2c1=O (centres undefined),-13.4%
7,CCOC(=S)NC(=O)c1sc2ccccc2c1Cl,3% (active)
8,CCc1nccn1S(=O)(=O)c1ccc2ccc(C)cc2c1,-33.5%
9,Oc1c(N=Nc2ccccn2)ccc2ccccc12,-28.3%
10,CC(C)(C)NC(=O)C(=O)NNC(=O)c1cccc(Br)c1,-6.8%
11,O=C(NC(=S)NCCc1ccccc1)c1cccc(Cl)c1,-28.3%
12,Cc1cc(=O)[nH]c(=S)n1-c1ccccc1,-38.5%
13,Cc1ccc(/C(O)=C/C(=O)C(=O)NC23CC4CC(CC(C4)C2)C3)cc1,-22.7%
14,O=C1Nc2ccc(Br)cc2C1Cc1ccccc1F (centres undefined),-42.3%
15,Cc1cccc(C)c1NC(=S)NC(=O)c1ccc(Br)o1,18.7% (active)
16,CCOC(=O)N/N=C/C=C/c1ccccc1[N+](=O)[O-],-14.5%
17,O=c1c2ccccc2nc(-c2ccc(Cl)c(Cl)c2)n1O,20.1% (active)
18,Cc1[nH]n2c(=O)cc(C(C)C)nc2c1-c1ccccc1,-21.7%
19,CCCCn1nc(NC(=O)COC)c2cc3ccc(C)cc3nc21,-27.6%
20,O=C1NC(=S)S/C1=C\c1ccc2ccccc2c1,30.2% (active)
21,COC(=O)C(C)Sc1nnc(Cc2cc(=O)[nH]c(=O)[nH]2)n1-c1cccc(OC)c1 (centres undefined),-26%
22,COc1ccc(NC(=O)C(=O)NNC(=O)c2cccs2)c(OC)c1,-7.2%

row,Structure (SMILES),"signal change vs control minus 3*SD hit threshold (margin above threshold, higher = more increase)"
1,Fc1cccc(C2NN=C(c3ccccc3)S2)c1 (centres undefined),-15.8%
2,Cc1ccc(Nc2nc(-c3cccs3)cs2)nc1,-32.7%
3,CCN(CC)C(=O)CN1C(=O)c2cccc3cccc(c23)C1=O,-21.1%
4,CCN(CC)S(=O)(=O)c1cc(OC)ccc1N=Nc1ccc(O)c2ncccc12,5.8% (active)
5,CCCn1c(SCC(=O)N2CCN(C(C)=O)CC2)nc2sc3c(c2c1=O)CCC3,-6.2%
6,CCC(Cc1ccccc1)n1c(=S)[nH]c2ccccc2c1=O (centres undefined),-32.2%
7,Cc1ccc(C)c(NC(=S)NC(=O)c2cncc(Br)c2)c1,-24.9%
8,S=c1[nH]nc(CSc2nc3ccccc3s2)n1C1CCCCC1,-26.3%
9,CCC(C)c1ccccc1NC(=S)NC(=O)c1ccco1 (centres undefined),40% (active)
10,CCOc1ccc2nc(/N=C/c3nc(-c4ccc(Br)cc4)oc3O)sc2c1,-17.1%
11,O=C(NC(=S)N1CCc2ccccc21)c1ccccc1Br,48.4% (active)
12,COc1ccc2nc(N3CCCCC3)c(/C=C3\SC(=S)NC3=O)cc2c1,-33%
13,CCCCC1C2=C(CCCC2=O)OC2=C1C(=O)CCC2,-34.5%
14,O=C(NNC(=S)NC(=O)c1sc2ccccc2c1Cl)c1ccc(Cl)cc1,-22.6%
15,CCOC(=O)c1sc2ncnc(NCc3ccco3)c2c1C,1.7% (active)
16,C=CCN(CC=C)C(=S)NC(=O)/C=C/c1ccc(OC)cc1,-19.8%
17,Cc1cccc(NC(=O)CCNC(=O)c2ccco2)c1C,-27.7%
18,COc1cccc(CCNS(=O)(=O)CCNC(=O)c2cccc(OC)c2)c1,-25.6%
19,O=C(NC(=S)Nc1nc2ccccc2s1)c1ccco1,9.2% (active)
20,Cc1cccc(-n2c(=S)[nH]c3sc4c(c3c2=O)CCc2ccccc2-4)c1,-27.1%
21,CCC1(C(=O)O)NC(c2cc(OC)ccc2O)C2C(=O)N(Cc3ccccc3)C(=O)C21 (centres undefined),-29.6%
22,CCOc1ccc(/C=C2/SC(=O)NC2=S)cc1,39% (active)

row,Structure (SMILES),"signal change vs control minus 3*SD hit threshold (margin above threshold, higher = more increase)"
1,COC(=O)c1sccc1NC(=O)CSc1ccccc1NS(=O)(=O)c1cc(Cl)ccc1Cl,-29.7%
2,CC(C)Nc1nc(SCC(N)=O)nc(N2CCOCC2)n1,-27.8%
3,CC[C@@H](C(=O)[C@@H](C)[C@@H](O)[C@H](C)CCc1ccc(C)c(O)c1C(=O)O)[C@H]1O[C@](CC)([C@H]2CC[C@](O)(CC)[C@H](C)O2)C[C@@H]1C,58.8% (active)
4,Cc1nn(C(=O)CNC(=O)c2ccccc2)c(C)c1C,-23.2%
5,COc1cccc(/C=N/n2c(SC)nnc2-c2ccccc2)c1O,-24.3%
6,COc1cccc2sc(Nc3nnc(-c4ccccc4Cl)o3)nc12,-16%
7,O=C1OC(/C=C/c2ccc(Cl)cc2Cl)=NC/1=C\c1cccs1,-32.3%
8,O=C(NC(=S)Nc1ccccc1F)c1ccc(Br)o1,23% (active)
9,O=C1N2CCSC2=NC1(NS(=O)(=O)c1ccccc1)C(F)(F)F (centres undefined),-19%
10,O=C(N/N=C/C(Cl)=C/c1ccc([N+](=O)[O-])cc1)C(=O)Nc1ccc(C(=O)O)cc1,-32.7%
11,CC(C)Oc1c(Cl)cc(CNC(C)(C)CO)cc1Cl,-26.9%
12,O=S(=O)(NC(=S)NC1CCCCC1)c1ccc(Br)cc1,-9.7%
13,COc1ccc(-c2oc3ccccc3c(=O)c2OC(C)=O)cc1,-22.3%
14,CSC1=C(C#N)C(CC(C)C)C2=C(CCCC2=O)N1 (centres undefined),-26.3%
15,CSc1nc2c(c(=O)[nH]1)C(c1ccc(Br)cc1)CC(=O)N2 (centres undefined),-22.1%
16,O=C(NC(=S)Nc1ccc(N2CCOCC2)c(Cl)c1)c1sc2ccccc2c1Cl,-3.9%
17,COc1ccc(C(=O)CC(=O)C(=O)Nc2ccccc2)cc1,-20.3%
18,C=CCn1c(=S)[nH]c2scc(-c3ccc(C)o3)c2c1=O,27.1% (active)
19,NC(=O)Cn1c2[n+](c3ccccc31)CC(O)CS2 (centres undefined),-25.7%
20,O=C(NC(=S)N1CCN(c2ccc(Cl)cc2[N+](=O)[O-])CC1)c1cccs1,-23.6%
